Screening results deposited in PubChem BioAssay by National Center for Advancing Translational Sciences (NCATS).
BAZ2B block = blocks human BAZ2B. Potency, µM (highest dose often 114 µM), inactives show at the top dose activity change, negative = inhibition, hits mostly inhibitors. AlphaScreen BAZ2B-H3K14Ac peptide displacement. 360,000 compounds, 4.4% hits. Q9UIF8. AID 504333; further: on the % scale 0 is the no-effect control and ±100 the full control effect; nearly all actives have a fitted effect of over 60% in size
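BAZ2B 50 nM plus b-H3(5-23)K14Ac 50 nM, PBS pH 7.4/0.01% Tween-20, 30 min RT; compound added (max 110 uM), 30 min RT; streptavidin donor/Ni-chelate acceptor beads 10 ug/mL final, 20 min dark; AlphaScreen read.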
G9a inh = inhibitors of human histone lysine methyltransferase G9a; Q96KQ7; G9a H3K9 monomethylation, AlphaScreen, 2 h; Potency, µM (top dose mostly 102 µM), for inactives: top-dose activity, negative = inhibition, actives largely listed as inhibitors; 350,000 compounds, 8.8% hits; AID 504332; further: on the % scale 0 is the no-effect control and ±100 the full control effect; nearly all actives have a fitted effect of over 75% in size
Target sequence (Q96KQ7 913-1193 limits assumed): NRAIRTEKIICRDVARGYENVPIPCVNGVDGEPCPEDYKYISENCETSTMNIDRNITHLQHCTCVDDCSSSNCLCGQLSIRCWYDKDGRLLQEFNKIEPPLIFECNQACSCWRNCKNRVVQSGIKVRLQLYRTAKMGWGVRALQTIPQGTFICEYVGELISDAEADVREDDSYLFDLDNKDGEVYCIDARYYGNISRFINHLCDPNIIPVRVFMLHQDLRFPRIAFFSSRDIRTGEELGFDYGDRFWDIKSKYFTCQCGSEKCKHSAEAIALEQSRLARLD
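Methyltransferase reactions run at room temperature for 2 h (20 nM enzyme, 500 nM biotin-H3K9 peptide, 20 uM SAM) after a 15 min compound preincubation; product detected by AlphaScreen beads and anti-H3K9me1 antibody.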
HP1b binding inh = blocks HP1-beta chromodomain binding to methylated histone tails; P83916; 390,000 compounds, 0.56% hits; Potency, µM (series often up to 114 µM), for the others: top-dose activity change, negative = inhibition, actives largely listed as inhibitors; AID 540317; AlphaScreen HP1-beta / biotin-H3K9me3 peptide binding; further: nearly all actives have a fitted effect of over 70% in size
Target sequence (P83916 whole entry, looked up): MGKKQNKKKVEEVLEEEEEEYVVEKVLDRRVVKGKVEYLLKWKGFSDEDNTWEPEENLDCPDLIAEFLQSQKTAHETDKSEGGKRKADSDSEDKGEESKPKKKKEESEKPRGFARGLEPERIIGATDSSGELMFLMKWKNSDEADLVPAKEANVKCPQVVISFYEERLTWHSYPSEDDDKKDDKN
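HP1-beta protein (50 nM final) preincubated 30 min at room temperature with biotinylated H3(1-18)K9me3 peptide (50 nM) in PBS pH 7.4, 0.01% Tween-20, then compound added for 30 min. AlphaScreen streptavidin donor/nickel chelate acceptor beads (10 ug/mL final), 30 min dark, luminescence read.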
JMJD2A Tudor inh = inhibitors of human JMJD2A Tudor domain | O75164 | AlphaScreen JMJD2A-Tudor / H3K4me3 peptide binding | Potency, µM (doses to about 114 µM), inactives show at the highest dose activity change, negative = inhibition, most hits filed as inhibitors | 390,000 compounds, 4.4% hits | AID 504339; further: on the % scale 0 is the no-effect control and ±100 the full control effect; nearly all actives have a fitted effect of over 50% in size
Sfp PPTase inh = Sfp phosphopantetheinyl transferase inhibition; Q9F4F7; Biochemical Sfp PPTase activity, qHTS; Potency, µM, for inactives: largest response in the series, negative = inhibition, most hits filed as inhibitors; 310,000 compounds, 3.5% hits;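 further: the enzyme is Sfp with the accession as filed and its product quenches rhodamine fluorescence; 0% = enzyme reaction without inhibitor and -100% = no enzyme wells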
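Compounds were incubated with enzyme (final 15 nM) for 15 min at room temperature before substrate addition started the reaction. Fluorescence at 525 nm excitation, 598 nm emission was recorded immediately and after 30 minutes.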
Numbers without * were called inactive; u = inconclusive; x = no result given; [ ] = remark or other dose. This is a sample that favours compounds with a hit; in the whole collection about 12% have one here. The call rests on the fitted dose curve; in most records, active means well fitted curve in the direction sought with a large enough effect; inconclusive means small, poorly fitted or top-dose-only effect, or another doubt; inactive means no such curve, though single readings can be large; an effect the other way counts as inactive or inconclusive. Potency means the concentration at half of the fitted maximal effect.

SMILES | BAZ2B block | G9a inh | HP1b binding inh | JMJD2A Tudor inh | Sfp PPTase inh
O=S(=O)(c1ccccc1F)N1CCN(Cc2cc3c(cc2O)OCO3)CC1 | u | u | 38.9% | u | x
CC(C)(C)n1cn[nH]c1=S | -19.6% | 25.1µM* | 7.7% | -31.1% | -18.7%
CCCN(CC1CC1)c1nc(N)c(C#N)c(CC#N)c1C#N | -9.1% | 3.7%[59 µM] | 39.3% | 12.5% | -10.2%
O=[N+]([O-])c1cccc(OCCN2CCC(Cc3ccccc3)CC2)c1 | 56.2µM* | 11.2µM* | u | 14.1µM* | -14.2%
COc1cccc(CNCc2ccccc2Br)c1OC | u | 16.1%[0.501 µM] | u | 1.58µM* | 13.3%
CCN(CC)c1ccc(/C=c2\sc3nnc(-c4ccccc4Cl)n3c2=O)cc1 | -25.8% | u | -1.0% | -12.3% | -0.9%
C[C@H]1[C@H](C)CC[C@]2(C(=O)O)CC[C@]3(C)C(=CCC4[C@@]5(C)C[C@@H](O)[C@H](O)[C@@](C)(CO)[C@@H]5CC[C@]43C)[C@H]12 (some centres undefined) | x | x | x | x | 38.6%
Cc1ccc(OCCCCCN2CCOCC2)c(Cl)c1 | x | x | 50.1µM* | 22.4µM* | x
COCCNC(=O)C1Nc2ccc(C(F)(F)F)cc2C2C=CCC12 (centres undefined) | x | x | 10.1% | -30.3% | x
Cc1ccc(NCCNc2ccc(C)cc2)cc1 | x | u | -41.1% | 22.4µM* | 11.9%
Cc1ccc(C)c(OCCCNC2CCCC2)c1C | u | 7.08µM* | u | 0.794µM* | 11.4%
Cc1ccc(C)c2sc(NC(=O)c3nc4ccccc4s3)nc12 | 0.6% | -9.5% | 28.8% | -19.4% | 9.9%
COCc1cc(=O)[nH]c(SCCS(=O)(=O)c2ccc(Cl)cc2Cl)n1 | -12.8% | u | 69.5% | -12.1% | 79.4µM*
CCOc1ccc(NC(=O)CN2CCC(NC(=O)C3CCCCC3)CC2)cc1 | u | 4.4% | x | x | 2.6%
COc1ccc(/C=C/C(=O)c2ccc(OC)cc2OC)cc1 | -11.4% | 4.8%[12.7 µM] | 33.3% | -10.9% | -7.0%
Cc1onc(-c2c(F)cccc2Cl)c1C(=O)N1CCSCC1 | -10.7% | 50.1µM* | 45.0% | 7.0% | 9.3%
O=C(NC1(C(F)(F)F)NC(=O)N(Cc2ccco2)C1=O)c1cccnc1 (centres undefined) | 11.1% | 39.8µM* | 33.7% | -9.1% | u
CCOc1ccc(OCCC(=O)OCC(=O)N2CCN(c3ccc(OC)cc3)CC2)cc1 | 3.1% | -44.5% | 14.6% | 5.1% | x
Oc1ccc(NCc2cccc(OCc3ccccc3)c2)cc1 | -28.8% | 12.6µM* | u | 50.1µM* | u
Cc1cc(C(=O)CSc2nc3ccccc3[nH]2)c(C)n1Cc1ccco1 | u | 14.1µM* | -14.1% | u | -9.5%
NC(=O)COC(=O)c1cccc2c1-c1ccccc1C2=O | -8.7% | -32.8% | 18.3% | -12.4% | 14.0%
O=C(Nc1ccnn1C1CCN(Cc2ccccn2)CC1)c1cccc(F)c1 | -26.1% | -41.3% | 48.7% | -8.3% | 8.0%
CCOC(=O)c1ccc(N2CSC3=C(C#N)C(c4cccs4)CC(=O)N3C2)cc1 (centres undefined) | 44.7µM* | 5.62µM* | u | 28.2µM* | 11.2µM*
CC(C)C(=O)N1CCc2cc(-c3csc(N)n3)ccc21 | u | u | -21.6% | -22.7% | 39.8µM*
CCOc1cccc(/C(O)=C2/C(=O)C(=O)N(Cc3ccco3)C2c2ccncc2)c1 (centres undefined) | u | 44.7µM* | 42.0% | u | -25.8%
SMILES | BAZ2B block | G9a inh | HP1b binding inh | JMJD2A Tudor inh | Sfp PPTase inh
CCOc1ccc2nc(NC(=O)c3cnccn3)sc2c1 | -4.7% | u | 28.2% | -12.0% | -8.0%
COC(=O)c1ccc(S(=O)(=O)N2CCCCC2)o1 | -1.0% | 2.6%[59 µM] | 13.2% | -2.3% | 20.9%
Cc1cc(C)nc(NNS(=O)(=O)c2c(C)cc(C(C)(C)C)cc2C)n1 | 6.2% | u | -0.8% | u | x
CC(c1ccccn1)C(C)(O)C(C)c1ccccn1 (centres undefined) | x | x | 28.9% | -3.4% | x
Clc1ccccc1Nc1ncnc2c1nc1n2CCCCC1 | u | -6.0%[59 µM] | 42.8% | -13.9% | x
CCC1(c2ccc(F)cc2)NC(=O)N(CC(=O)Nc2ccc(N3CCCCC3)cc2)C1=O (centres undefined) | 44.7µM* | -5.8%[0.501 µM] | -47.8% | 44.7µM* | x
CC(NC(=O)CCC(=O)NC(C)C1COc2ccccc2O1)C1COc2ccccc2O1 (centres undefined) | 9.7% | 5.0%[59 µM] | 27.2% | -15.6% | 10.1%
O=S(=O)(c1ccccc1F)N(Cc1ccco1)Cc1nnc(-c2ccccc2Br)o1 | 6.9% | 79.4µM* | 19.6% | -15.9% | -5.8%
CC(=O)Nc1ccc(S(=O)(=O)NCC(CCC(=O)O)C(F)(F)F)cc1 (centres undefined) | -13.3% | -1.2% | -3.3% | 15.8µM* | -0.6%
Fc1ccc(/C=N/n2c(-c3cccs3)n[nH]c2=S)cc1 | -34.6% | 1.12µM* | -25.3% | 31.6µM* | 50.1µM*
CCn1c(C)nc2cc(C(=O)NNS(=O)(=O)c3cc(Br)ccc3Br)ccc21 | -13.4% | u | 48.4% | -0.7%[11.4 µM] | 5.4%
Cc1nn(CCC(=O)N2CCN(c3ccccc3F)CC2)c(C)c1S(=O)(=O)N1CCCC1 | -7.1% | 18.5%[59 µM] | 29.2% | -17.2% | x
CCNC(=O)C1CCCN1S(=O)(=O)c1ccc(OC)cc1 (centres undefined) | 8.1% | 8.91µM* | 7.2% | -6.1% | 13.5%
N/C(=N\OC(=O)COc1ccc2ccccc2c1Br)c1ccncc1 | -0.6% | 8.8% | x | x | 44.7µM*
O=S(=O)(NCc1csc(-c2cccnc2)n1)c1ccc2c(c1)OCCO2 | 4.2% | -6.5%[59 µM] | 8.4% | -5.6% | 16.2%
CCN(CC)CCN(C(=O)CCS(=O)(=O)c1ccccc1)c1nc2cc3c(cc2s1)OCO3 | -14.3% | 44.7µM* | 45.5% | -23.4% | -12.4%
CN(CC(=O)Nc1ccccc1Br)C(=O)c1ccccc1Sc1ccccc1C#N | x | x | 37.0% | -18.5% | x
Fc1ccc(-n2ncc3c(Nc4ccc(Oc5ccc(Cl)cc5)cc4)ncnc32)cc1 | -1.6% | 4.5%[59 µM] | 28.4% | 1.8% | x
COc1ccc(OC)c(-n2c(-c3ccccc3)n[nH]c2=S)c1 | -4.6% | u | 21.0% | 3.16µM* | -10.4%
COc1ccc(/C(O)=C2/C(=O)C(=O)N(CCCC(=O)O)C2c2ccc(OC)cc2)cc1 (centres undefined) | u | -18.8% | 6.2% | 44.7µM* | 18.4%
O=C(O)C(Cc1ccccc1)N1C(=O)/C(=C/c2cccc3ccccc23)SC1=S (centres undefined) | 56.2µM* | u | x | x | -19.5%
COC(=O)c1ccc(CN2C(=O)c3ccccc3S2(=O)=O)cc1 | 9.9% | 17.1% | 53.6% | -7.0% | 2.4%
COc1ccccc1N1C(=O)c2cccnc2C1=O | u | 3.1% | 49.7% | -2.4% | 16.5%
NS(=O)(=O)c1ccc(CNC(=O)Cc2cccs2)cc1 | 56.2µM* | 70.8µM* | 17.8% | u | 1.1%
